# Screens (PubChem)
# HPGD inh = blocks human HPGD enzyme activity; AID 894; Potency, µM, without a hit: at the top dose activity change, negative = inhibition, usual class: inhibitors; purified HPGD, NADH fluorescence kinetic, PGE2 substrate; 150,000 compounds, 4.3% hits; P15428; further: potency means the concentration at half of the fitted maximal effect
#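 NADH formation kinetics: reaction with 30 uM PGE2 and 1 mM NAD+ (final), 20 nM enzyme, Tris-HCl pH 8 with Tween 20, after 15 min compound preincubation at room temperature. Fluorescence change, last versus first of five reads.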
# JMJD2E inh = blocks human JMJD2E demethylase activity; 230,000 compounds, 1.6% hits; JMJD2E catalytic domain, FDH-coupled NADH fluorescence (FDH is formaldehyde dehydrogenase); Potency, µM (highest dose often 57.1 µM), inactives show at the top dose activity change, negative = inhibition, actives largely listed as inhibitors; B2RXH2;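 further: potency means the concentration at half of the fitted maximal effect; 0% = wells with enzyme and -100% = buffer wells without enzyme; nearly all actives have a fitted effect of over 50% in size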
# PNC assembly inh = blocks assembly of the perinucleolar compartment. 140,000 compounds, 3.1% hits. PC3M PTB-GFP, PNC prevalence imaging, 16 h; stronger effect = lower value. activity change (PNC), negative = inhibition, % at 10 µM;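 active means readout at or below -70, meaning at least 70% loss of cells showing the perinucleolar compartment, a nuclear body marking cancer cells; inconclusive means readout between -30 and a set limit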;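 further: plate controls were DMSO wells for no effect and camptothecin positive control wells for full effect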
#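 Read-out is percentage of cells bearing a perinucleolar compartment, from automated 20x imaging of fixed, Hoechst-stained PC3M PTB-GFP cells. Cells were seeded 4 h, then exposed 16 h to compound (23 nl of library stock) in duplicate plates.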
# ALDH1A1 block = inhibitors of human aldehyde dehydrogenase 1A1; Purified ALDH1A1, NADH fluorescence, propionaldehyde substrate; AID 1030; 220,000 compounds, 7.3% hits; Potency, µM (doses to about 75.3 µM), inactives show at the top dose activity, negative = inhibition, actives largely listed as inhibitors;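 further: potency means the concentration at half of the fitted maximal effect; plate controls were no enzyme wells and a reference inhibitor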
# Target sequence (P00352 whole entry, looked up): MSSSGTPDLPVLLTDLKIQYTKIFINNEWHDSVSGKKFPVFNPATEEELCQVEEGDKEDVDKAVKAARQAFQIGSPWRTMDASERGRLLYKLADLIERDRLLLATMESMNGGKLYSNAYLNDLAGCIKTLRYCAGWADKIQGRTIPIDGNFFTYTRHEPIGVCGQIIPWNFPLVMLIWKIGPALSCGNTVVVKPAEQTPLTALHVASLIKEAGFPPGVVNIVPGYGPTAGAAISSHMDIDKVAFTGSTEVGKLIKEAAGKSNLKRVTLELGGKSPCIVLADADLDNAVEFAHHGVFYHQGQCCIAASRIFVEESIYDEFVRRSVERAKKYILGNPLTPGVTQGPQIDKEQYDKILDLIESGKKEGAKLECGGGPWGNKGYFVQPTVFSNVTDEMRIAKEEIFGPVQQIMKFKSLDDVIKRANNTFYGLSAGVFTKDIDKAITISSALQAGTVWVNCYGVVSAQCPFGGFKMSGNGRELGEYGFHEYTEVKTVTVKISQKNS
# The depositor's hits bear a star; u = inconclusive; x = no result shown; [ ] = another dose, or the depositor's remark. The list is not random: actives were taken first. Their share in the collection is about 11%. Unless noted, the call rests on the fitted dose curve; in most records, active means well fitted inhibition curve with a large enough effect (not every such curve was filed as active); inconclusive means small, poorly fitted or top-dose-only effect, or another doubt; inactive means no such curve, though single readings can be large or run the other way. Unless noted, on the % scale 0 is the no-effect control and ±100 the full control effect.
SMILES,HPGD inh,JMJD2E inh,PNC assembly inh,ALDH1A1 block
Cn1c(N)c(C(=O)COC(=O)c2ccc3c(c2)C(=O)N(c2ccc(Cl)cc2)C3=O)c(=O)n(C)c1=O,x,-2%,x,0%
CCOc1cc2[nH]c(=S)n(CC3CCCO3)c(=O)c2cc1OCC (centres undefined),-10%,5%,-1,2.5µM*
Cc1cccc(-n2c(=S)[nH]c3sc4c(c3c2=O)CCc2ccccc2-4)c1,x,6%,x,3.2µM*
CCn1c(SCC(=O)Nc2sc3c(c2C#N)CCCC3)nnc1-c1ccco1,-5%,-6%,0,10%
Cc1c(Cl)cccc1NC(=O)C[C@H]1Sc2ccccc2NC1=O,-1%,x,x,18%[13.5 µM]
CCC(C)NS(=O)(=O)c1ccc(S(=O)(=O)N(CC(=O)Nc2ccccc2)Cc2ccco2)cc1 (centres undefined),-11%,-2%,11,25µM*
Cc1sc2nc(C3CC3)nc(SCC(=O)N3c4ccccc4CC3C)c2c1C (centres undefined),-14%,5%,-108*,u
CCC(C)Sc1nc2c(c(=O)[nH]c(=O)n2C)n1CCc1ccccc1 (centres undefined),-16%,7%,162,u
COc1cccc(C=Nc2cccnc2)c1O,-22%,u,11,-3%
Cc1ccc(NC2=Nc3ccccc3CC2)cc1,32µM*,-1%,34,-1%
Cc1nn2c3ccccc3n(CCN3CCCCC3)c2nc1=O,-12%,u,20,u
CCOC(=O)c1c(C)oc2c1c1c(c3ccccc32)OCN(Cc2cccnc2)C1,-25%,u,20,0.2µM*
S=c1[nH]c2cc(Cl)ccc2s1,28µM*,u,47,2.8µM*
N#CCCn1c(=O)c(-c2ccc(F)cc2)nc2cnc(Oc3ccccc3)nc21,-10%,x,x,u
Cn1nc(C(=O)NCc2ccccc2)c2ccccc2c1=O,-13%,-1%,-7,20µM*
COCCn1c(=S)[nH]c2cc(C(=O)NCC3CCCO3)ccc2c1=O (centres undefined),-9%,2%,46,16µM*
CS(=O)(=O)N1CCN(c2ccccc2NC(=S)NC(=O)c2cccs2)CC1,x,-4%,x,0.45µM*
Cc1cccc(C(=O)Nc2cccc(C(=O)N3CCOCC3)c2)c1,-11%,7%,-108*,-7%
CCOc1cc(NC(=S)NCC2CCCO2)c(OCC)cc1NC(=O)c1ccccc1C (centres undefined),-3%,1%,44,-3%
N#Cc1c(NC(=O)CCC(=O)O)sc2c1CCCCC2,x,u,x,14µM*
Cc1cccc(NC2=NCC(=O)N2Cc2ccccc2)c1,-10%,-4%,39,25µM*
CCCCC(c1nnnn1C1CCCC1)N1CCN(C(=O)c2ccco2)CC1 (centres undefined),-6%,-2%,u,11µM*
COc1ccc(NC(=O)c2ccccc2-c2ccccc2)cc1,x,7%,x,-2%
Cc1ccc(C)c(N2C(=O)c3cc(N4CCOCC4)c([N+](=O)[O-])cc3C2=O)c1,-3%,-4%,u,-13%
O=C(/C=C/N1CCOCC1)c1ccc(-c2ccccc2)cc1,28µM*,-1%,-16,u
SMILES,HPGD inh,JMJD2E inh,PNC assembly inh,ALDH1A1 block
COc1ccccc1-n1cnnc1SCC(=O)c1cc(C)n(Cc2cccs2)c1C,-19%,-22%,u,1.3µM*
Cc1conc1NC(c1cccs1)c1ccc2cccnc2c1O (centres undefined),-24%,u,15,u
COC(=O)CN1C(=O)N/C(=C/c2ccc(C)o2)C1=O,x,u,x,18µM*
Cc1cc2ccccn2c1C(=O)c1ccc(S(=O)(=O)N(C)C)cc1,x,2%,x,-5%
CSC1=C(C#N)C(c2ccc(C(C)C)cc2)CC(=O)N1 (centres undefined),-5%,1%,33,u
O=C(NCCSc1ccccc1)c1ccc(Br)cc1,-15%,9%,-10,-4%
CC(C)CC1C(C#N)=C(N)OC2=C1C(=O)CC(c1ccccc1)C2 (centres undefined),x,-24%,x,u
Cc1cccnc1-n1c(CCN2C(=O)c3ccccc3C2=O)nc2ccccc2c1=O,-15%,7%,52,18µM*
Cc1cccc(NC(=O)c2nc(-c3ccccc3)n(-c3ccccc3)n2)c1C,-29%,3%,16,32µM*
CCS(=O)(=O)N1CCN(c2ccccc2F)CC1,1%,-5%,14,1%
CCCOc1ccc(CN(CCC#N)C(=S)NC(=O)c2ccccc2)cc1,28µM*,1%,u,-4%
